Data from PubChem BioAssay (NCATS).
Values without a mark were called inactive. Where a call stands in place of a potency, no number is given. For part of these data: Potency and affinity values are given separately. The source made the active and inactive calls. How the calls were made is not given here.

What was measured:
[1] = Ebola virus entry assay, green fluorescence channel
[2] = Ebola virus entry assay, blue channel fluorescence
[3] = Ebola virus entry assay, green channel fluorescence

Structure (SMILES) | efficacy [1] | outcome [2] | outcome [3] | AC50 [2]
CCOC(=O)c1ccc(O)c(O)c1 | -26.2% | inactive | inactive | –
CCOc1ccccc1OCC1CNCCO1 (stereo unspecified) | 47.7% | inactive | – | –
CCN(CC)CCOC(=O)c1ccc(N)cc1 | -27.3% | – | – | –
CN1C(C(=O)Nc2ccccn2)=C(O)c2sccc2S1(=O)=O | -30.7% | inactive | – | –
FC(F)(F)c1ccccc1-n1ccnc1 | 12.1% | inactive | inactive | –
COc1ccc2cccc(CCNC(C)=O)c2c1 | -16.7% | inactive | inactive | –
Cc1cc2nc3c(=O)[nH]c(=O)nc-3n(C[C@H](O)[C@H](O)[C@H](O)CO)c2cc1C | 67.6% | inactive | – | –
C[C@@H]1CCC[C@H](C)N1 | -7.35% | inactive | inactive | –
CC(C)NCC(O)c1cc(O)cc(O)c1 (stereo unspecified) | 56.8% | inactive | – | –
CC(=O)N[C@@H](CCC(=O)O)C(=O)O | -13.7% | inactive | inactive | –
C[C@@H]1CC2=CC(=O)CC[C@@H]2[C@H]2CC[C@@]3(C)[C@@H](CC[C@]3(C)O)[C@@H]21 | 24.6% | inactive | inactive | –
CNCCCCOc1ccccc1Cc1ccccc1 | 68.3% | – | – | 5.62 µM (active)
CCCCCCCC/C=C/C(=O)O | 20.4% | inactive | inactive | –
Cc1c(C)c2c(c(C)c1O)CCC(C)(COc1ccc(CC3SC(=O)NC3=O)cc1)O2 (stereo unspecified) | 35.5% | inactive | – | –
CN1Cc2cc(C(=O)N3CCC(C4CCNCC4)CC3)ccc2NC(CC(=O)O)C1=O (stereo unspecified) | 57.9% | inactive | – | –
